High-throughput results: PubChem, Broad Institute
EWS-Fli inh: EWS/Fli transcriptional activity inhibition | A673 NR0B1-luciferase reporter, viability-normalised | actives 0.67% (n = 350,000) | inhibition, % at 12.6 µM;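 active means mean inhibition of at least 50% after viability correction, with every replicate also passing that limit; inconclusive means mean reaches 50% but only one of two replicates passes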;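 further: firefly luciferase signal divided by Alamar Blue viability fluorescence both relative to DMSO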
CFTR F508del cor: CFTR F508del correction in bronchial cells; CFBE cells, YFP halide quenching; stimulated with forskolin plus potentiator P3; % fluorescence drop versus neutral controls; activity (quench increase), % at 7.58 µM; actives 0.36% (n = 350,000); AID 720511;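 active means mean added fluorescence quench of at least 8% versus neutral control, with both replicates also reaching 8%; inconclusive means only one of the mean or replicate conditions met; inactive means mean below 8% and not both replicates reaching 8%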;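 further: cells transiently co-express mutant CFTR-F508del with the halide-sensitive YFP; corrector assay measuring rescue of mutant channel to the surface after 24 h compound exposure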
PGC1a acetyl inh: lowers PGC1a acetylation signal in U2OS cells. AlphaScreen anti-acetyl-lysine; with virally co-expressed GCN5 acetyltransferase. inhibition, % at 15.6 µM. actives 0.17% (n = 350,000). AID 651687;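 active means every replicate shows inhibition of at least 40%; inconclusive means mean inhibition at least 40% but some replicate below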;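 further: 0% = neutral control wells and 100% = positive control wells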
HIV Env fusion: inhibitors of HIV Env-mediated cell fusion; actives 1.1% (n = 360,000); AID 651610; HeLa-JRFL Env/CEM21 cell fusion, luciferase; inhibition, % at 12.3 µM;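 active means mean replicate inhibition score of at least 50 and every replicate individually at or above 50; inconclusive means only one of the two criteria met; inactive means mean below 50 and not all replicates reaching 50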;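 further: 0% = plate neutral controls and 100% = maraviroc near 300 nM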
INS-1E GSIS act: GLuc luminescence reporter in INS-1E cells, primary screen for activators of glucose-dependent secretion of insulin. INS-1E GLuc reporter insulin secretion, 2-3 h. actives 0.61% (n = 370,000). activation, % at 16.6 µM;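 active means lowest replicate activation of at least 40%, so every replicate reaches that level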;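 further: 0% = median of neutral control wells and 100% = median of IBMX positive control wells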
PAX8 inh HTS: inhibitors of PAX8 transcriptional activity in RMG-I cells. RMG-I TPO-luciferase reporter, SteadyGlo, 24 h. inhibition, % at 12.6 µM. actives 1.2% (n = 360,000);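 active means mean replicate inhibition at least 60% with every replicate also reaching 60%; inconclusive means only one of the two criteria is met; inactive means mean below 60% and not all replicates reaching 60%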;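 further: luciferase light reporting Pax8 driven TPO promoter activity; plate controls were median of neutral control wells for no effect and mitoxantrone controls for full effect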
Active calls of the source: *; i = inactive; ? = inconclusive; nt = not tested or not shown; [ ] = another dose, or the depositor's remark. This is a sample that favours compounds with a hit; in the whole collection about 2.7% have one here.

SMILES	EWS-Fli inh	CFTR F508del cor	PGC1a acetyl inh	HIV Env fusion	INS-1E GSIS act	PAX8 inh HTS
O=C(NCCc1c[nH]c2ccccc12)c1ccc([N+](=O)[O-])o1	13.6	-8.5	-2.3	?	0.4	71.7*
C[C@@H]1CN([C@@H](C)CO)C(=O)c2cc(NC(=O)Cc3ccccc3)ccc2O[C@@H](C)CCCCO[C@@H]1CN(C)S(=O)(=O)c1ccc(Cl)cc1	7.0	-0.9	-10.4	7.9[16.7 µM]	-43.3	20.0
CCOC(=O)Cn1c(S(=O)(=O)Cc2cccc(F)c2)nc(-c2ccccc2)c1-c1ccccc1	nt	nt	-17.2	87.0*	-2.2	nt
Cc1ccc(S(=O)(=O)Nc2ccc3c(c2)C(=O)N([C@H](C)CO)C[C@@H](C)[C@H](CN(C)S(=O)(=O)c2ccc(C)cc2)OCCCC[C@H](C)O3)cc1	9.2	-1.2	-17.4	-16.0[16.7 µM]	-12.5	83.8*
C[C@@H]1CN([C@H](C)CO)C(=O)c2cc(NC(=O)NC3CCCCC3)ccc2O[C@@H](C)CCCCO[C@@H]1CN(C)C(=O)NC1CCCCC1	-6.8	0.1	-0.4	8.6[16.7 µM]	-29.2	-7.4
OC[C@@H]1[C@@H](c2ccc(C#CC3(O)CCCC3)cc2)[C@H]2CN(Cc3ccccc3F)CCCCN12	1.0	8.4*	12.0	nt	2.6	-4.3
C[C@@H]1CN([C@H](C)CO)C(=O)Cc2cc(NS(=O)(=O)c3ccc(Cl)cc3)ccc2O[C@H]1CN(C)Cc1ccc(C(=O)O)cc1	-4.0	-0.1	13.9	12.3[16.7 µM]	12.7	nt
CN(C)c1ccnc2c[cH-]cc12.[Fe].c1ccc(-[c-]2[c-](-c3ccccc3)[c-](-c3ccccc3)[c-](-c3ccccc3)[c-]2-c2ccccc2)cc1 (configuration not stated)	17.3	-1.0	0.8	57.4*	nt	8.4
CC(=O)OCCNc1cc(SC(C)C)c2nonc2c1[N+](=O)[O-]	1.6	3.0	11.5	-34.6	2.4	-11.6
COc1ccc(-c2cnc3c(c2)C(=O)N([C@H](C)CO)C[C@H](C)[C@H](CN(C)Cc2cccc(C)c2)O3)cc1	0.7	1.3	7.2	nt	-9.4	-1.5
CC1CCCN(C(=O)C(C)Sc2nc(-c3ccccc3)cc(C(F)(F)F)n2)C1 (configuration not stated)	nt	nt	-10.9	57.2*	nt	nt
C[C@@H]1CCCCO[C@@H](CN(C)S(=O)(=O)c2ccc(F)cc2)[C@H](C)CN([C@H](C)CO)C(=O)c2cc(NC(=O)Nc3ccc(F)cc3)ccc2O1	6.8	1.4	-3.1	25.4[16.7 µM]	-22.3	46.8
CCCC#Cc1ccc2c(c1)O[C@H](CN(C)Cc1ccc3c(c1)OCO3)[C@H](C)CN([C@H](C)CO)S2(=O)=O	10.9	1.7	-22.5	55.7*[16.7 µM]	-19.2	nt
Cc1cccc(N(C(=O)C(F)(F)F)C(C(=O)NC2CCCCC2)c2cccs2)c1 (configuration not stated)	nt	nt	-4.4	nt	-1.0	nt
COc1ccccc1C#Cc1ccc([C@@H]2[C@@H](CO)N3CCCCN(C(=O)C4CC4)C[C@@H]23)cc1	-1.6	0.2	-15.2	nt	nt	15.6
Cc1cccc(-c2ccc3ncnc(NCc4cccs4)c3c2)c1	39.3	-0.4	-0.4	3.9	-24.3	64.8*
COc1cc(NC(=S)NCc2ccc(S(N)(=O)=O)cc2)c(OC)cc1Cl	65.3*	nt	nt	16.7	8.4	11.0
OC(c1ccc(OCc2ccccc2)cc1)c1nnc(-c2ccccc2)o1 (configuration not stated)	nt	nt	5.1	nt	nt	nt
N#Cc1cccc(NC(=O)c2nc(-c3ccccc3)n(-c3ccccc3)n2)c1	nt	nt	0.2	-40.5	nt	26.7
COc1ccccc1NC(=O)N1CCCCN2[C@H](CO)[C@H](c3ccc(-c4ccccc4)cc3)[C@H]2C1	-7.1	-3.9	-25.9	nt	nt	43.8
C[C@H](CO)N1C[C@H](C)[C@H](CN(C)S(=O)(=O)c2ccc(F)cc2)Oc2c(NC(=O)NC3CCCCC3)cccc2C1=O	14.7	-2.6	3.6	nt	-11.0	62.0*
C[C@H](CO)N1C[C@H](C)[C@H](CN(C)C(=O)C2CCCCC2)OCCCC[C@H](C)Oc2ccc(NC(=O)Nc3ccccc3)cc2C1=O	-4.0	-1.1	2.9	59.7*[16.7 µM]	-5.2	46.9
Cc1ccc(S(=O)(=O)N(C)C[C@H]2Oc3ccc(NC(=O)Nc4cccc5ccccc45)cc3C(=O)N([C@H](C)CO)C[C@H]2C)cc1	1.0	-2.3	-12.5	-0.8[16.7 µM]	-28.5	-7.8
COc1cc(C=C2CN(C)C(=O)C2=O)ccc1O	9.0	0.1	-2.7	nt	-8.6	-11.4
O=C(NCCNS(=O)(=O)c1ccc(Cl)cc1)c1cc(OCC(F)(F)F)ccc1OCC(F)(F)F	nt	nt	-2.2	124.6*	nt	0.6
C[C@H](CO)N1C[C@H](C)[C@H](CN(C)C(=O)Nc2ccc(F)cc2)Oc2ccc(NC(=O)Nc3ccccc3)cc2C1=O	-2.9	0.9	-0.5	nt	-26.9	8.2
Cc1ccc2c(c1)C(=O)N1[C@H]3c4cc(C)ccc4OC[C@@H]3[C@H](c3ccccc3)[C@]1(C)C(=O)N2	49.4	-3.6	nt	17.3	-26.8	25.6
O=C(O)/C=C/c1cnc[nH]1	-20.2	-4.5	106.0*	nt	3.2	-1.0
Cc1cccc(Nc2nc(N)nc(CCl)n2)c1C	?	-6.8	-0.7	23.3	nt	124.6*
